Shown is part of a subset that was picked to be rich in hits.
VHR inh color: VHR1 phosphatase inhibitors, primary screen, biochemical, colorimetric, HTS | Dual specificity protein phosphatase 3 (Homo sapiens), P51452 | recombinant VHR phosphatase, colorimetric substrate read-out | inhibition, % at 20 µM | 50,000 compounds, 0.7% hits | AID 1992, 2009; in the data active = inhibition above about 60%
Target sequence (P51452 whole entry, looked up): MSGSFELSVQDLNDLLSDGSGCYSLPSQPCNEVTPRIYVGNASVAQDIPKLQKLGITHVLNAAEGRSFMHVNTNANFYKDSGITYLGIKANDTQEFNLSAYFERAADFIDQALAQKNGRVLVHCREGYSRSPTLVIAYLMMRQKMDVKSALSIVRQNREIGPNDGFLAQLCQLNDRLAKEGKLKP
Each line names hits and unclear results; the compound was inactive in the other large screens.

Cc1ccc(/C=C2\SC(=S)N(CC(=O)O)C2=O)o1	none
COc1cc(NC(=O)c2ccccc2F)cc(OC)c1	none
Cc1cc(C(=O)Nc2cccc3ccccc23)c(-c2ccccc2)o1	none
Cc1ccc(-c2ccccc2NC(=O)c2ccccc2)o1	none
O=C1NC(=O)N(c2ccccc2)C(=O)/C1=C/c1cc2c(cc1Cl)OCO2	none
O=C(O)CSCC(NC(=S)Nc1ccccc1)C(=O)O (stereo not given)	none
CCc1c(C)sc(NC(=O)c2ccc(Cl)cc2)c1C(N)=O	none
Cc1ccc(C)n1-c1ccc(Cl)c(C(=O)O)c1	none
CCOC(=O)C1=C(C)N(CCOC)C(=O)/C1=C\c1ccccc1[N+](=O)[O-]	none
O=C(/C=C/c1ccco1)Nc1ccc(O)c(-c2nc3ccccc3o2)c1	none
CC(C)C12CN3CCN(CC(C3)/C1=N\O)C2	none
c1ccc(Nc2nc(-c3ccccc3)[n+](-c3ccccc3)s2)cc1	VHR inh color 97
Cc1ccc(-n2c(O)c(/C=C3\C=Nc4ccccc43)c(=O)[nH]c2=S)cc1	VHR inh color 64
COc1ccc(C2CC(=O)Nc3c2cc(Br)c2ccccc32)c(OC)c1 (stereo not given)	VHR inh color 112
Cc1ccc(CNC(=O)C(=O)Nc2cccc3ccccc23)cc1	none
CCc1ccccc1N(CC(=O)Nc1cc(C)ccc1C)S(C)(=O)=O	none
CCCC1=NN2C(=N)/C(=C/c3ccc(-c4ccc(F)cc4)o3)C(=O)N=C2S1	VHR inh color 109
O=C1NC(=S)N/C1=C/c1ccc(-c2cc(C(=O)O)ccc2Cl)o1	none
CCOc1cc(/C=C2/C(=N)N3N=C(CC)SC3=NC2=O)ccc1OCc1ccc(F)cc1	none
O=C/C(=C\Nc1cccc(N/C=C(\C=O)c2nc3cc(Cl)ccc3o2)n1)c1nc2cc(Cl)ccc2o1	none
CCC1CCc2c(sc(NC(=O)c3ccc(Br)o3)c2C(=O)OC)C1 (stereo not given)	none
CCOc1ccccc1NC(=O)CN(c1ccc(C)cc1)S(C)(=O)=O	none
Cc1nc(NC(=O)c2ccccc2)sc1-c1csc(Nc2ccc(O)cc2)n1	VHR inh color 71
C=C(C)C(=O)OCn1c2ccccc2c2cc([N+](=O)[O-])ccc21	none
CC(C)(C)c1ccc(Cn2c(-c3nonc3N)nc3ccccc32)cc1	VHR inh color 60
O=C1N=c2ccccc2=C1c1sc(Nc2cccc(O)c2)nc1O	none
CCOc1ccc(N2C(=O)CC(N3CCC(C(N)=O)(N4CCCCC4)CC3)C2=O)cc1 (stereo not given)	none
CSc1ccc(S(=O)(=O)N(CC(=O)N2CCOCC2)c2ccc(C)cc2)cc1	none
CCN(CC)c1ccc(NC(=O)c2ccc(-c3cccc(Cl)c3)o2)cc1	none
OCc1nc2ccccc2n1Cc1ccccc1F	VHR inh color 116
O=C(NCc1cccnc1)c1cc(-c2ccccc2)nc2ccccc12	none
O=C(COc1ccc(Cl)cc1Cl)Oc1ccccc1	VHR inh color 84
O=C(CSc1nc2ccccc2[nH]1)N/N=C/c1ccccc1Br	none
Cc1ccc(OCC(=O)NCC(C)C)cc1	none
C=CCN1C(=O)/C(=C\c2cn(Cc3ccc([N+](=O)[O-])cc3)c3ccccc23)C(=O)NC1=S	VHR inh color 82.9
COc1cc(C2Nc3cc(C)c(C)cc3NC3=C2C(=O)CC(C)(C)C3)cc(Br)c1OC (stereo not given)	none
O=C(O)CCN1C(=O)/C(=C/c2ccc(-c3ccc([N+](=O)[O-])cc3)o2)SC1=S	none
CCCC1=NN2C(=N)/C(=C/c3ccc(OCc4ccc(F)cc4)c(OCC)c3)C(=O)N=C2S1	VHR inh color 100
O=c1c2c3c(sc2[nH]c(=S)n1-c1ccccc1)-c1ccccc1CC3	none
COc1ccc(C2NC(=O)NC(C)=C2C(=O)Nc2cc(Cl)ccc2C)cc1OC (stereo not given)	none
O=C(N/N=C/c1ccc(OC(=O)c2ccc([N+](=O)[O-])cc2)cc1)c1cccnc1	none
CCOc1ccc(N2C(=O)CC(N3CCC(C(N)=O)CC3)C2=O)cc1 (stereo not given)	none
COc1ccc(O)c(C(=O)CC(=O)c2ccccc2)c1	none
CCOc1ccc(Nc2nc(O)c(C3=c4cc(Br)ccc4=NC3=O)s2)cc1	none
CCOC(=O)C(CCCOc1ccc(F)cc1)C(=O)OCC	none
O=C1CC(c2ccc(F)c(Br)c2)c2ccc3ccccc3c2N1 (stereo not given)	none
CCOC(=O)c1c(NC(=O)c2ccc(C)c([N+](=O)[O-])c2)sc(C(=O)Nc2ccccc2OC)c1C	VHR inh color 116.4
CN1C(=O)NC(=O)/C(=C\c2ccc(N3CCCC3)cc2)C1=O	none
Cc1ccc(OCCn2c(SCc3nc4ccccc4[nH]3)nc3ccccc32)cc1	none
CCCC1CCC(c2nc(-c3cccnc3)no2)CC1 (stereo not given)	none
O=C(N/C(=C/c1ccc(Br)cc1)C(=O)N1CCCC1)c1cccs1	none
CC1=C(C(=O)OC(C)C)C(c2cccc(Br)c2)NC(=O)N1 (stereo not given)	none
O=C(O)C1(P(=O)(c2ccc(Cl)cc2)c2ccc(Cl)cc2)CCCC1	none
Cc1cc(C)c2nc3s/c(=C\c4ccccc4)c(=O)n3c2c1	none
Cc1ccccc1NC(=O)c1c(NC(=O)C(C)(C)C)sc2c1CCCC2	none
COc1ccc(N(CC(=O)Nc2ccc(C(C)C)cc2)S(C)(=O)=O)cc1Cl	none
CC(C)C1S/C(=N/N=C/c2ccc(O)cc2)NC1=O (stereo not given)	VHR inh color 93.0
Cc1c(C#N)c(N)c(C(=O)c2ccc(Br)cc2)n1-c1ccc(Br)cc1	none
CC(C)C1=NN2C(=N)/C(=C/c3ccc(-c4ccc([N+](=O)[O-])cc4)o3)C(=O)N=C2S1	none
COc1ccc(CC2S/C(=N\N=C\c3ccc(C(C)C)cc3)NC2=O)cc1 (stereo not given)	none
COc1ccc(/C=C2\SC(=O)N(CCC(=O)Nc3cccc(C)c3)C2=O)cc1OC	VHR inh color 80
Cc1ccccc1NC(=O)c1c(NC(=O)C(Cl)(Cl)Cl)sc2c1CCC2	none
CCOC(=O)c1[nH]cnc1C(=O)Nc1ccc(Br)cc1	none
Cc1ccc2c(c1)-c1c(ssc1=S)C(C)(C)N2C(=O)Cc1ccc(F)cc1	none
COc1cccc(C(=O)NC(NC(=S)Nc2ccccc2Cl)C(Cl)(Cl)Cl)c1 (stereo not given)	none
Cc1ccc(-c2ccc(C=C3C(=O)NC(=S)NC3=O)o2)c(Br)c1	none
O=C1NC(=O)/C(=C\c2ccc(-c3cccc([N+](=O)[O-])c3)o2)S1	none
O=C(O)c1cc(-c2ccc(/C=N/n3cnnc3)o2)ccc1O	none
N#Cc1c(-c2ccccc2)cc(-c2ccccc2Cl)c(C#N)c1N	none
O=C(NNc1c(Cl)cc(Cl)cc1Cl)c1cccs1	none
CC(C)CNC(=O)CCCOc1ccc(Cl)cc1Cl	none
C=CCN1C(=O)/C(=C\c2cn(C)c3ccccc23)C(=O)NC1=S	none
O=C1S/C(=C/c2cc([N+](=O)[O-])ccc2O)C(=O)N1c1ccccc1	none
O=C1N=c2ccccc2=C1c1sc(Nc2ccc(O)cc2)nc1O	VHR inh color 58
Cc1cc(OCC(=O)O/N=C(\N)c2ccc([N+](=O)[O-])cc2)ccc1Br	none
O=C(Nc1ccc(-c2nc3ccccc3s2)c(O)c1)c1cc2ccccc2o1	none
O=C1c2cccc3c(N4CCCCC4)ccc(c23)C(=O)N1c1ccc(Cl)cn1	none
CCOC(=O)c1c(NC(=O)c2ccco2)sc2c1CCC(CC)C2 (stereo not given)	VHR inh color 73
CC(C)C1=NN2C(=N)/C(=C/c3ccc(Sc4ccc(Cl)cc4)o3)C(=O)N=C2S1	VHR inh color 109.8
CCC1=NN2C(=N)/C(=C/c3ccc(-c4cc(Cl)ccc4Cl)o3)C(=O)N=C2S1	none
CC(=O)Nc1ccc(C2NC(=O)NC3=Nc4ccccc4SC(c4ccccc4)=C32)cc1 (stereo not given)	none
CCOc1ccc(N2Cc3ccccc3C2)cc1	none
O=C(COc1ccc(Cl)cc1Cl)NCCCOCC(=O)Oc1ccc(Cl)cc1Cl	VHR inh color 104
O=C1/C(=C/c2ccc(Cl)cc2)SC(=S)N1CCS(=O)(=O)O	VHR inh color 80
